“And” between values parts separate entries of the source, which are not always exact repeats. Equal entries are not always repeated. About 2,000 (36%) of roughly 5,500 compounds were called active. Roughly 18% stayed inconclusive and do not appear here. No stated cut-off is given here; in the data, active means normalized growth mostly below about 0.91 (no sharp cut-off); inconclusive means no clear call, values can overlap the other calls; inactive means mostly above about 0.92. The list shows a part of the results.
Assay: chemical genetic growth profiling, strain panel (AID 1159580);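 further: tested at 20 µM; growth read once vehicle control cultures reached saturation at 30 °C; 1 = growth at the plate median or of vehicle wells; lower values mean less growth of the strain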
Conditions: S. cerevisiae deletion strains, growth OD

Measured: normalized growth

N[C@@H](C(=O)O)[C@@H](O)[C@H](O)[C@H](O)CO
inactive: locus YAL013W, strain DEP1, hits give low values 1.01 | locus YAL021C, strain ccr4, hits give low values 1.01 | locus YAL026C, strain drs2, hits give low values 1.04 | locus YAL030W, strain snc1, hits give low values 1.03 | locus YBL061C, strain skt5, hits give low values 1.03 | locus YBR009C, strain hhf1, hits give low values 1.03 | locus YBR021W, strain FUR4, hits give low values 1.01 | locus YBR023C, strain chs3, hits give low values 1.04 | locus YBR171W, strain sec66, hits give low values 1.04 | locus YBR229C, strain ROT2, hits give low values 1 | locus YBR231C, strain swc5, hits give low values 1.03 | locus YBR279W, strain paf1, hits give low values 1.01 | locus YCL011C, strain gbp2, hits give low values 1.04 | locus YCL016C, strain dcc1, hits give low values 1.02 | locus YCL029C, strain bik1, hits give low values 1.02 | locus YCL061C, strain MRC1, hits give low values 1.02 | locus YCL069W, strain vba3, hits give low values 1.03 | locus YCR088W, strain abp1, hits give low values 1.02 | locus YDL005C, strain med2, hits give low values 1.03 | locus YDL035C, strain GPR1, hits give low values 1.03 | locus YDL040C, strain nat1, hits give low values 1.01 | locus YDL074C, strain BRE1, hits give low values 1.06 | locus YDL101C, strain DUN1, hits give low values 1.01 | locus YDL185W, strain tfp1, hits give low values 1.02 | locus YDL192W, strain arf1, hits give low values 1.03 | locus YDR001C, strain nth1, hits give low values 1.02 | locus YDR069C, strain doa4, hits give low values 1.02 | locus YDR101C, strain arx1, hits give low values 1.02 | locus YDR137W, strain rgp1, hits give low values 1.04 | locus YDR150W, strain NUM1, hits give low values 1.02 | locus YDR159W, strain sac3, hits give low values 1.07 | locus YDR162C, strain NBP2, hits give low values 1.01 | locus YDR195W, strain ref2 1.02 | locus YDR297W, strain sur2, hits give low values 1.03 | locus YDR318W, strain mcm21, hits give low values 1 | locus YDR334W, strain swr1, hits give low values 1.03 | locus YDR335W, strain msn5, hits give low values 1.03 | locus YDR388W, hits give low values 1.01 | locus YDR392W, strain spt3, hits give low values 1.02 | locus YDR502C, strain sam2, hits give low values 1.01 | locus YEL003W, strain gim4, hits give low values 1.03 | locus YEL037C, strain rad23, hits give low values 1.02 | locus YEL061C, strain CIN8 (second series), hits give low values 1.03 | locus YEL061C, strain CIN8, hits give low values 1.02 | locus YER015W, strain faa2, hits give low values 1.03 | locus YER016W, strain bim1, hits give low values 1.02 | locus YER110C, hits give low values 1.02 | locus YER111C, strain swi4, hits give low values 1.03 | locus YER155C, strain BEM2 (second series), hits give low values 1 | locus YER155C, strain BEM2, hits give low values 1.01 | locus YER167W, strain BCK2, hits give low values 1 | locus YFR010W, strain ubp6, hits give low values 1.04 | locus YGL078C, strain dbp3, hits give low values 1.01 | locus YGL086W, strain mad1, hits give low values 1.01 | locus YGL167C, strain pmr1, hits give low values 1.04 | locus YGL173C, strain kem1, hits give low values 1.04 | locus YGL227W, strain vid30, hits give low values 1.02 | locus YGL240W, strain doc1, hits give low values 1.02 | locus YGL248W, strain PDE1, hits give low values 1 | locus YGL253W, strain hxk2, hits give low values 1.04 | locus YGR135W, strain pre9, hits give low values 1.01 | locus YGR252W, strain gcn5, hits give low values 0.967 | locus YHR013C, strain ard1, hits give low values 1.05 | locus YHR027C, strain rpn1, hits give low values 1.04 | locus YHR030C, strain SLT2, hits give low values 1.01 and 1.05 | locus YHR079C, strain IRE1 (second series), hits give low values 1.02 | locus YHR079C, strain IRE1, hits give low values 1.03 | locus YHR094C, strain hxt1, hits give low values 1.02 | locus YHR129C, strain ARP1, hits give low values 1 | locus YHR142W, strain chs7, hits give low values 1.07 | locus YHR200W, strain rpn10, hits give low values 1.02 | locus YIL066C, strain RNR3, hits give low values 1.01 | locus YIL073C, strain SPO22, hits give low values 1.05 | locus YIL125W, strain kgd1, hits give low values 1.02 | locus YIR030C, strain dcg1, hits give low values 1.02 | locus YJL092W, strain hpr5, hits give low values 1.03 | locus YJL095W, strain BCK1 (second series), hits give low values 1.02 | locus YJL095W, strain BCK1, hits give low values 1.01 and 1.04 | locus YJL115W, strain asf1, hits give low values 1.04 | locus YJL129C, strain trk1, hits give low values 1.06 | locus YJL134W, strain LCB3, hits give low values 1.01 | locus YJL154C, strain vps35, hits give low values 1.02 | locus YJL164C, strain tpk1, hits give low values 1.03 | locus YJL166W, strain qcr8, hits give low values 1.03 | locus YJL168C, strain set2, hits give low values 1.02 | locus YJL187C, strain SWE1 (second series), hits give low values 1.01 | locus YJL187C, strain SWE1, hits give low values 1.05 | locus YJR043C, strain POL32, hits give low values 1.02

From PubChem BioAssay AID1159580 (chemical genetic matrix, 2015)
